According to PubChem BioAssay:
Calls of active or inactive are those of the source. Unless noted, the rule behind the calls is not given here.

Key:
[1] = tested on: Wnt5a (protein binding on small-molecule microarray); experiment: Wnt5a binders on small-molecule microarray, primary screen, biophysical, 635/667 nm fluorescence (AID 1142); details: 635 nm fluorescence, higher = more signal;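 note: fluorescence read at 667 nm with signal to noise per printed feature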
[2] = cell viability in Huh7 cells, primary screen, cytotoxicity control for HCV replication inhibitor project, CellTiter-Glo luminescence, basal, 48 h (AID 1143); details: Huh7 HCV replicon, higher = more signal, called active from +8 up or from −8 down;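 note: Huh7 hepatoma cells carrying a hepatitis C replication reporter with no stimulus; test concentration not given here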
[3] = P. aeruginosa biofilm formation inhibitors, primary screen, PAO1 strain, BacTiter-Glo luminescence, LB-PBS (AID 1144); details: 12 h, higher = more signal
[4] = CREB reporter modulators without forskolin, primary screen, cell-based, PC12, CRE-LacZ reporter, unstimulated (AID 1145); details: no forskolin, luminescence, 4.5 h, higher = more signal, called active from +8 up or from −8 down
[5] = CREB reporter modulators under forskolin, primary screen, cell-based, PC12, CRE-LacZ reporter, forskolin-stimulated (AID 1146); details: luminescence, 4.5 h, higher = more signal, called active from +8 up or from −8 down;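 note: PC12 cells with 6xCRE LacZ reporter stimulated by forskolin 10 µM; beta-galactosidase reporter signal reflecting CREB driven transcription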
[6] = target: Streptavidin (Streptomyces avidinii) (UniProt P22629); experiment: streptavidin binders on small-molecule microarray, primary screen, artefact control for SMM compound annotation, biophysical, 635/667 nm fluorescence (AID 1147); details: streptavidin binding, higher = more signal;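 note: signal reflects streptavidin binding to arrayed compounds as a control protein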
Sequence of Streptavidin (Streptomyces avidinii) (P22629 whole entry, looked up): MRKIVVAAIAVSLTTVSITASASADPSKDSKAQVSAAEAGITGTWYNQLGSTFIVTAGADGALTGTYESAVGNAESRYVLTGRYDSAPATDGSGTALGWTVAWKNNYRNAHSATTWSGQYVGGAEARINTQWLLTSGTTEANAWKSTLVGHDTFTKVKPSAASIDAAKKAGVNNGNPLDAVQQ

[7] = small-molecule binders of probe aInhba, primary screen, biochemical, small-molecule microarray, 635/667 nm fluorescence (AID 1148); details: higher = more signal;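 note: score merges 667nm spot fluorescence with signal-to-noise for antibody binding to printed compounds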
Torsin-1A (Homo sapiens) [8] = target: Torsin-1A (Homo sapiens) (UniProt O14656); experiment: torsin A binders from cell lysate, primary screen, small-molecule microarray, wild-type, 635/667 nm (AID 1149); details: COS7 hTOR1A-WT lysate, 635 nm fluorescence, higher = more signal
Sequence of Torsin-1A (Homo sapiens) (O14656 whole entry, looked up): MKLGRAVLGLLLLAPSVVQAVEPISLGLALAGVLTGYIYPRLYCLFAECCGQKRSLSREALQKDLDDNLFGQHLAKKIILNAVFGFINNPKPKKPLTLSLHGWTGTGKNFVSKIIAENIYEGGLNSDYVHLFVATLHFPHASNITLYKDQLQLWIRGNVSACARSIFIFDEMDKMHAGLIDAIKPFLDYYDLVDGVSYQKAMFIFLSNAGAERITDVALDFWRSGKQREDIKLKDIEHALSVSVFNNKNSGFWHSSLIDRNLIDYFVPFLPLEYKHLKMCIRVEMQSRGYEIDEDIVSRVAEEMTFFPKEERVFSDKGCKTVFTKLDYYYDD

Torsin-1A (Homo sapiens) [9] = target: Torsin-1A (Homo sapiens) (UniProt O14656); experiment: small-molecule binders of mutant TOR1A in lysate, primary screen, cell lysate, small-molecule microarray, COS7 lysate, 635/667 nm fluorescence (AID 1150); details: COS7 hTOR1A mutant lysate, 635 nm fluorescence, higher = more signal;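 note: score pools 667 nm emission and signal to noise measuring lysate protein binding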
[10] = tested on: Sonic hedgehog protein (Shh); experiment: small-molecule binders of Shh protein, primary screen, biochemical, small-molecule microarray, 635/667 nm fluorescence (AID 1151); details: small-molecule microarray binding, 635 nm fluorescence; higher = more signal;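 note: Shh protein binding to compounds spotted on small-molecule microarray slides; score combines spot fluorescence intensity with signal-to-noise across triplicate slides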
[11] = E. coli DRC41 culture turbidity changes, primary screen, E. coli filamentation inducer project, strain DRC41, OD650, 48 h (AID 1152);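 note: E. coli MC1000 strain DRC41 lacking acrAB efflux pump and sulA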; details: E. coli DRC41 (acrAB sulA), higher = more signal, called active from +8 up or from −8 down
[12] = small-molecule binders of probe aLefty1, primary screen, biochemical, small-molecule microarray, 635/667 nm fluorescence (AID 1153); details: higher = more signal;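 note: score merges spot fluorescence with signal-to-noise ratio from the scanned slide images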
[13] = PSAC antagonists in infected red cells, primary screen, cell-based, P. falciparum Indochina, OD700, 1 h (AID 1154); details: P. falciparum Indochina infected RBC osmotic lysis, higher = more signal, called active from +8 up or from −8 down
[14] = PSAC antagonists in infected red cells, primary screen, cell-based, P. falciparum Indochina, OD700, 2 h (AID 1155);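 note: lysis reports solute entry through the parasite surface anion channel PSAC; channel blockers reduce lysis of infected cells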; details: P. falciparum Indochina infected erythrocytes, osmotic lysis OD700; higher = more signal, called active from +8 up or from −8 down
[15] = osmotic lysis modulators in infected erythrocytes, primary screen, PSAC antagonist project, cell-based, P. falciparum Indochina, OD700, 3 h (AID 1156); details: higher = more signal, called active from +8 up or from −8 down
[16] = PSAC antagonists in infected red cells, primary screen, cell-based, P. falciparum Indochina, OD700, 18 h (AID 1157); details: P. falciparum Indochina infected erythrocytes, osmotic lysis OD700, 18 h; higher = more signal, called active from +8 up or from −8 down
[17] = modulators of S6 phosphorylation in cells, primary screen, cell-based, A549, cytoblot, luminescence, serum-stimulated (AID 1158); details: A549 phospho-S6 cytoblot, 5 h, higher = more signal;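 note: serum-stimulated A549 lung adenocarcinoma cells; signal is phosphorylated S6 detected by cytoblot immunostaining with HRP secondary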
[18] = target: NADPH oxidase 2 (Homo sapiens) (UniProt P04839); experiment: NOX2-dependent H2O2 signal modulators, primary screen, NOX inhibitor project, cell-based, HEK293-NOX2, PMA-stimulated, Amplex Red fluorescence (AID 1159); details: 45 min, higher = more signal, called active from +8 up or from −8 down; note: test concentration not given here
Sequence of NADPH oxidase 2 (Homo sapiens) (P04839 whole entry, looked up): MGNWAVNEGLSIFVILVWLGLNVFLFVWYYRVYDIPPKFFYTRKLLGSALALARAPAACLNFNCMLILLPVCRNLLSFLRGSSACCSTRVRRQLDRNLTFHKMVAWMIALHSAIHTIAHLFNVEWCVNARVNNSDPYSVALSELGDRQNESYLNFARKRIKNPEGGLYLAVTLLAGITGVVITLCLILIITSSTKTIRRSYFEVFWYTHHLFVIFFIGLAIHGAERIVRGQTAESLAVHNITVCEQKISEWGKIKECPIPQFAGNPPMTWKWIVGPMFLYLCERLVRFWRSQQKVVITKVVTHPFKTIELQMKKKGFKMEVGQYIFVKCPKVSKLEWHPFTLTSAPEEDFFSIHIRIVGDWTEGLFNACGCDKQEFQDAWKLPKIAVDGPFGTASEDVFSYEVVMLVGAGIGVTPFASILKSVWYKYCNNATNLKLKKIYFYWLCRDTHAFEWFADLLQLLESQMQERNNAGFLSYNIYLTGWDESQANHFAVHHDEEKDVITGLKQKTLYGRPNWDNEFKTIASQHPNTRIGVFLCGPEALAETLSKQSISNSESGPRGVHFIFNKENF

[19] = target: NADPH oxidase 4 (Homo sapiens) (UniProt Q9NPH5); experiment: NOX4-dependent H2O2 signal modulators, primary screen, NOX inhibitor project, cell-based, HEK293-NOX4, tetracycline-induced, Amplex Red fluorescence (AID 1160); details: 45 min, higher = more signal, called active from +8 up or from −8 down
Sequence of NADPH oxidase 4 (Homo sapiens) (Q9NPH5 whole entry, looked up): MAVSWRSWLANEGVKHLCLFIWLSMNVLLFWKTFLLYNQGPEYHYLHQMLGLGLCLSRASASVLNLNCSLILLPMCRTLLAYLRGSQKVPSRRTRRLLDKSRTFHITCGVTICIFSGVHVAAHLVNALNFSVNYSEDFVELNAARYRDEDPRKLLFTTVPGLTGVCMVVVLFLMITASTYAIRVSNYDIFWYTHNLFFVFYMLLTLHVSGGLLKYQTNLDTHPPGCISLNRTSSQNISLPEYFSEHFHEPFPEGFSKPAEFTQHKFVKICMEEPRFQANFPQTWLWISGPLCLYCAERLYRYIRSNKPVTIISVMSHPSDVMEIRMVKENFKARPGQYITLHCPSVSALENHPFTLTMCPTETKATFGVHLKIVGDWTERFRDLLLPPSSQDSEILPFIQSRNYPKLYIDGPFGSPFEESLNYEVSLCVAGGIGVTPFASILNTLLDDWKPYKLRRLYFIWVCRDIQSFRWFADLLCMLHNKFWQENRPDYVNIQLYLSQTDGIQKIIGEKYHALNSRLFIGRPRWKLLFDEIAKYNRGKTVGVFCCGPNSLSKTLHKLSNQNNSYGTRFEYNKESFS

[20] = target: NADPH oxidase 5 (Homo sapiens) (UniProt Q96PH1); experiment: NOX5-dependent H2O2 signal modulators, primary screen, NOX inhibitor project, cell-based, HEK293-NOX5, Amplex Red fluorescence (AID 1161); details: HEK293-NOX5, ionomycin, 45 min, higher = more signal
Sequence of NADPH oxidase 5 (Homo sapiens) (Q96PH1 whole entry, looked up): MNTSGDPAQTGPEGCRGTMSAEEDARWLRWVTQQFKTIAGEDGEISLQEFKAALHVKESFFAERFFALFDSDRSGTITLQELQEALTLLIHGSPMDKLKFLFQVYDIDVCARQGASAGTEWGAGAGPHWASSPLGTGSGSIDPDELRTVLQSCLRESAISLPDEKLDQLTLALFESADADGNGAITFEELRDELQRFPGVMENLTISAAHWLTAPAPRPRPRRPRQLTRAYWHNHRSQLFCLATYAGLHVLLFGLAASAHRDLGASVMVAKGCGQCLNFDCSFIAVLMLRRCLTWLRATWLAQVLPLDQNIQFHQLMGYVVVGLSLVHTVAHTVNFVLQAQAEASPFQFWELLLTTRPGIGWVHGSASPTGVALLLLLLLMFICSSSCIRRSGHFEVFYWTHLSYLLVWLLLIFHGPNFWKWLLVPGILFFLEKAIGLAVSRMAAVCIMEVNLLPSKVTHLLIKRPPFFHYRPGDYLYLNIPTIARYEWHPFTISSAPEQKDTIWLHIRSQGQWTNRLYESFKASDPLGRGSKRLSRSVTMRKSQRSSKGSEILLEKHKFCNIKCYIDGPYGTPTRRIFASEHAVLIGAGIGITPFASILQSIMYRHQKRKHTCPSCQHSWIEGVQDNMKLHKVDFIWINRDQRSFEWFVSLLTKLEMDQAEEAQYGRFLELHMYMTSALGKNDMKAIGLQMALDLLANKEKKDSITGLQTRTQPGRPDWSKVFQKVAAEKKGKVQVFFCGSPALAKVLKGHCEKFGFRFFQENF

Structure (SMILES) | composite z-score [1] | z-score [2] | z-score [3] | z-score [4] | z-score [5] | composite z-score [6] | composite z-score [7] | composite z-score (Torsin-1A (Homo sapiens) [8]) | composite z-score (Torsin-1A (Homo sapiens) [9]) | composite z-score [10] | z-score [11] | composite z-score [12] | z-score [13] | z-score [14] | z-score [15] | z-score [16] | z-score [17] | z-score [18] | z-score [19] | z-score [20]
O=C1C2C=CC(C(O)c3ccc(I)cc3)N(Nc3ccccc3)C2C(=O)N1c1ccccc1 (stereo not given) | 0.478 | -0.167 (inactive) | -0.379 (inactive) | -0.522 (inactive) | 0.32 (inactive) | 1.88 | 0.151 | -0.087 | 0.36 | 0.0756 | -1.11 (inactive) | 0.437 | 6.92 (inactive) | 2.42 (inactive) | -0.166 (inactive) | 1.83 (inactive) | -1.21 | -1.88 (inactive) | -3.86 (inactive) | -2.54
COCCCNC(=O)[C@@]1(Sc2ccc(C)cc2)CC(=O)N(C(C)C)[C@@H]1c1ccc(CO)cc1I | -0.0469 | -4.86 (inactive) | -0.96 (inactive) | 0.0655 (inactive) | 1.35 (inactive) | -0.671 | -0.0762 | 0.154 | 1.18 | -0.005 | -0.158 (inactive) | 0.0445 | 6.72 (inactive) | -0.602 (inactive) | 0.349 (inactive) | -1.49 (inactive) | 1.61 | 1.77 (inactive) | -1.47 (inactive) | -0.854
C=CCC(OC(C)=O)[C@@H]1[C@@H](N(Cc2cccc3ccccc23)C(=O)c2ccc(-c3ccccc3)cc2)c2cc(OCCCO)ccc2N1C(=O)c1ccc(-c2ccccc2)cc1 (stereo not given in full) | 0.09 | 0.457 (inactive) | -0.1 (inactive) | 0.367 (inactive) | 0.859 (inactive) | 0.361 | 0.114 | 0.162 | 0.0809 | 0.286 | -0.883 (inactive) | -0.06 | 0.311 (inactive) | -1.06 (inactive) | -0.942 (inactive) | -0.454 (inactive) | -0.0997 | 0.582 (inactive) | 0.688 (inactive) | 0.296
CCOC(=O)C=Cc1ccccc1O | 0.0265 | -4.76 (inactive) | -0.203 (inactive) | -0.471 (inactive) | -0.586 (inactive) | 0.486 | 0.0051 | 0.399 | 0.146 | 0.158 | -0.646 (inactive) | 0.135 | 19.4 (active) | 2.46 (inactive) | 0.784 (inactive) | -1.43 (inactive) | 1.47 | -4.38 (inactive) | -2.24 (inactive) | -4.65
C=C(/C(=C/C[C@@H](OC(C)=O)c1ccc(OCCO)cc1)c1cc(C(=O)OC)ccc1OC)C(C)C | -0.0426 | -2.02 (inactive) | 1.03 (inactive) | 3.85 (inactive) | -0.27 (inactive) | -0.124 | 0.167 | 0.856 | 0.693 | 1.41 | -0.2 (inactive) | 0.0794 | 8.16 (active) | 1.11 (inactive) | 1.24 (inactive) | 0.774 (inactive) | -0.219 | -0.323 (inactive) | -0.645 (inactive) | -1.87
O=C1[C@@]23C=C(Br)[C@H](C[C@@H]2COC3)[C@@]12CO2 | 0.731 | 0.762 (inactive) | 0.461 (inactive) | -0.329 (inactive) | 2.56 (inactive) | -0.129 | -0.0986 | 0.283 | 0.276 | 0.497 | -1.07 (inactive) | -0.217 | 0.297 (inactive) | 0.0503 (inactive) | -0.497 (inactive) | 0.258 (inactive) | -0.679 | 0.249 (inactive) | 0.218 (inactive) | 0.139
COc1ccc([Si](C)(C)[C@H]2[C@H](CC(=O)N3CCC[C@H]3CO)O[C@@]3(C(=O)N(Cc4ccc(N5CCC5=O)cc4)c4ccccc43)[C@@H]2C)cc1 | 0.699 | -5.51 (inactive) | 0.0292 (inactive) | 0.18 (inactive) | -0.404 (inactive) | 0.39 | -0.0523 | 1.1 | 0.43 | 1.77 | -0.691 (inactive) | 0.213 | 10 (active) | 1.8 (inactive) | 0.171 (inactive) | 0.746 (inactive) | 0.783 | 1.93 (inactive) | 1.63 (inactive) | 4.56
O=c1cccc(-c2ccco2)o1 | 0.302 | -0.768 (inactive) | 0.329 (inactive) | -0.518 (inactive) | 0.57 (inactive) | 0.721 | 0.0091 | 0.444 | 0.066 | 2.07 | -1.13 (inactive) | -0.103 | 0.128 (inactive) | 0.0564 (inactive) | -0.394 (inactive) | 0.143 (inactive) | -0.397 | 0.523 (inactive) | -0.772 (inactive) | -0.722
CC(C)CNC(=O)[C@@]1(c2ccc([N+](=O)[O-])cc2)CC(=O)N(C2CCCCC2)[C@@H]1c1ccc(CO)cc1 | 0.335 | -2.21 (inactive) | 0.901 (inactive) | 0.585 (inactive) | 0.142 (inactive) | -0.0755 | -0.153 | 0.442 | 0.0881 | -0.158 | 0.706 (inactive) | 0.164 | 0.879 (inactive) | -0.189 (inactive) | 0.0352 (inactive) | -0.013 (inactive) | 0.358 | 0.382 (inactive) | 0.581 (inactive) | 0.668
